In the library only some 11% were active in any assay of this set; here they are far more common.
Sm TGR block: qHTS Assay for the Inhibitors of Schistosoma Mansoni Peroxiredoxins | Schistosoma mansoni thioredoxin glutathione reductase (TGR), Q962Y6 | purified TGR, DTNB reduction, TNB absorbance 405 nm | Potency, µM (top dose mostly 114 µM), for inactives: top-dose activity change, negative = inhibition, most hits filed as inhibitors | 360,000 tested, 3% active | AID 485364, 2010; also: % is scaled to controls: 0 for no effect and ±100 for the full control effect; nearly all actives have a fitted effect of over 60% in size
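Kinetic colorimetric format: TGR-catalysed, NADPH-driven DTNB reduction monitored via TNB absorbance. Enzyme dispensed at 20 nM; compound exposure 15 min at room temperature before reaction start.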
Pf growth 96h: Primary qHTS for delayed death inhibitors of the malarial parasite plastid, 96 hour incubation; P. falciparum luciferase reporter growth, 96 h; Potency, µM (titrated, usually from 28.7 µM), inactives show top-dose activity change, negative = inhibition, actives largely listed as inhibitors; 320,000 tested, 6.9% active; AID 504834, 2011; also: % is scaled to controls: 0 for no effect and ±100 for the full control effect
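Infected RBCs, 2% Hct / 0.05% parasitemia final; luciferase-reporter P. falciparum; cpd 96 h, 37 C, 5% CO2; luciferase detection reagent; luminescence.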
AMA1-RON2 inh: qHTS for Inhibitors of AMA1-RON; Towards Development of Antimalarial Drug Lead: Primary Screen; Potency, µM (highest dose often 58.2 µM), for inactives: at the highest dose activity change, negative = inhibition, actives largely listed as inhibitors; AlphaScreen AMA1-biotinylated RON2 peptide binding; AID 720542, 2013; 360,000 tested, 0.2% active; Plasmodium falciparum AMA1 (3D7) - RON2 peptide interaction;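 also: 0% = vehicle wells and -100% = peptide control; nearly all actives have a fitted effect of over 45% in size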
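AMA1 (3D7) with his tag at 25 nM final met compounds first, then biotinylated RON2 peptide at 25 nM; detection used donor plus acceptor beads, 10 µg/mL apiece, read by AlphaScreen after 30 min at room temperature.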
NS1 inh: qHTS Assay for Inhibitors of Influenza NS1 Protein Function; Potency, µM (top dose mostly 46.1 µM), for inactives: at the highest dose activity, positive = more growth; 270,000 tested, 0.4% active; calls by dose curve; also: actives are rising curves; nearly all actives have a fitted effect of over 50% in size
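A cell-based growth assay was used: compounds that relieve NS1-induced slow growth of budding yeast raise OD600. Assay medium was yeast nitrogen base with ammonium sulphate and -URA supplement, pH 6.0, with 2% galactose.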
Pf growth 48h: Primary qHTS for delayed death inhibitors of the malarial parasite plastid, 48 hour incubation | Potency, µM (titrated, usually from 28.7 µM), for the others: at the top dose activity change, negative = inhibition, hits mostly inhibitors | 310,000 tested, 5.9% active | P. falciparum luciferase growth in erythrocytes, 48 h; also: % is scaled to controls: 0 for no effect and ±100 for the full control effect
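In quantitative HTS format, infected erythrocytes bearing luciferase-reporter parasites were treated for a single generation at 37 C. Luminescence after adding detection reagent served as the growth measure.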
Starred values were filed as active, the others as inactive; ? = inconclusive; · = no result given; [ ] = remark or other dose. Unless noted, calls follow the shape of the dose curve; as a rule, active = well fitted curve in the direction sought with a large enough effect; inconclusive = small, poorly fitted or top-dose-only effect, or another doubt; inactive = no such curve, though single readings can be large; an effect the other way counts as inactive or inconclusive. Potency is read from the fitted curve at half-maximal effect.

SMILES	Sm TGR block	Pf growth 96h	AMA1-RON2 inh	NS1 inh	Pf growth 48h
COc1ccc(NC(=O)CN2CCN(c3ccccc3C)CC2)cc1	2%	?	-7%	-25%	-10%
Cc1ccc(S(=O)(=O)NCCC(c2ccc(F)cc2)c2ccco2)cc1 (centres undefined)	-21%	48%	-5%	10%	?
Cc1ccc(S(=O)(=O)/N=C2\C=C(NS(=O)(=O)c3ccccc3)C(=O)c3ccccc32)cc1	·	·	-18%	·	·
CC(=O)c1cc2c(ccc3ccccc32)oc1=O	-24%	2.3µM*	-5%	-12%	10%
CCCOc1ccc(C(=O)Nc2ccc3oc(-c4ccc5ccccc5c4)nc3c2)cc1	2%	·	·	·	·
Cc1ccc(C(=O)N/C(=C\c2sccc2C)C(=O)NCc2ccco2)cc1	0%	3.3µM*	5%	0%	8%
Cc1nc2ccccc2n1CC(O)Cn1c2ccccc2c2ccccc21 (centres undefined)	3%	·	-1%	-35%	12µM*
COc1ccc(S(=O)(=O)Nc2cc(Sc3ncn[nH]3)c(O)c3ccccc23)cc1	0.5µM*	2.9µM*	·	-189%	·
COc1cc(OC)c(C2C=C(c3ccc(C)cc3)Nc3c(C(=O)Nc4ccccc4)cnn32)cc1OC (centres undefined)	-2%	·	·	·	·
CC(C)OC(=O)c1ccc(NC(=O)c2cccc(-n3cnnn3)c2)cc1	-3%	?	4%	·	12µM*
CCOc1ccc(C(CCc2ccccc2)NC(=O)c2ccccc2OC)cc1OCC (centres undefined)	-1%	?	6%	-7%	·
COc1cccc(-c2nc(CS(=O)(=O)CC(=O)Nc3ccc(C)c(Cl)c3)c(C)o2)c1	-15%	·	·	·	·
CC(C)CCn1nc(C(=O)Nc2nc3c(s2)CCCC3)c2ccccc2c1=O	-9%	?	21%	21%	10µM*
COc1ccc(Nc2nc(N)c([N+](=O)[O-])c(N3CCOCC3)n2)cc1	1%	?	25%	0%	?
CCCNc1nc(NCC)nc(OC)n1	9%	?	3%	6%	5%
CN(C)c1nc(N)c(C#N)c(C#N)c1C#N	·	·	21%	·	·
Cc1ccc(C2(c3ccccc3)NC(=O)N(CC(=O)NCc3ccco3)C2=O)cc1C (centres undefined)	-21%	5.9µM*	-7%	·	?
CCc1sc(C(=O)N2CCN(c3ncccn3)CC2)cc1Br	4%	-25%	3%	2%	-9%
CCn1c(-c2ccc(-c3ccccc3)cc2)c[nH]c1=S	9%	4.7µM*	10%	14%	·
COc1ccc(C)cc1N=Nc1ccc(O)c2ncccc12	0%	?	-45%	·	2.6µM*
CC(C)c1ccc(NC(=O)C2CCCN(S(=O)(=O)c3ccc4[nH]c(=O)ccc4c3)C2)cc1 (centres undefined)	4%	·	·	·	·
Cc1ccc(S(=O)(=O)Cn2nnnc2C(C)N2CCN(C(=O)c3ccco3)CC2)cc1 (centres undefined)	45µM*	5.2µM*	1%	-4%	10µM*
COCCn1c(C)cc(O)c(C(c2ccccc2)N2CCN(c3ccccc3F)CC2)c1=O (centres undefined)	7.1µM*	·	·	·	·
COc1ccc(N(C(=O)c2cccc(C)c2)S(=O)(=O)c2ccc3c(c2)n(C)c(=O)n3C)cc1	4%	·	·	·	·
NC(=O)N/N=C\c1cc(Br)ccc1O	-13%	17%	62%	4%	-15%
SMILES	Sm TGR block	Pf growth 96h	AMA1-RON2 inh	NS1 inh	Pf growth 48h
O=C(NCC(c1cccs1)N1CCOCC1)c1cn(-c2ccccc2)nc1-c1ccccc1 (centres undefined)	4%	13µM*	-12%	·	?
Cc1ccc(N=Nc2c(O)ccc3n[nH]nc23)cc1	32µM*	37%	44%	-86%	90%
CC(=O)N1CCN(c2ccc(NC(=O)c3ccc(Cl)cc3)cc2)CC1	-1%	?	4%	19%	-4%
O=C(CCNC(=O)c1ccccc1)NCC1CCCCC1	4%	0%	-6%	·	13%
CC1CCCC(NC(=O)c2ccc3c(c2)NC(=O)CS3)C1C (centres undefined)	1%	9%	-6%	-53%	-3%
CCCN(C(=O)c1cc2c(s1)-c1ccccc1OC2)c1ccc(C(C)C)cc1	8%	·	·	·	·
OC(CN1CCN(Cc2ccccc2)CC1)c1ccc(F)cc1 (centres undefined)	8%	-29%	-10%	5%	?
COc1ccc(-c2ccn(-c3cccc(F)n3)n2)cc1	28µM*	-43%	32%	15%	-13%
COC(=O)CSc1nc2ccccn2c(=O)c1C=O	-2%	246%	4%	·	298%
O=C(COC(=O)/C=C/c1ccc(Br)o1)NC1CCCCC1	13µM*	-28%	-1%	·	?
CC1=CC(c2ccccc2)n2nc(NS(=O)(=O)c3ccc(C)cc3)nc2N1 (centres undefined)	35µM*	7%	13%	?	10%
Cc1ccc(NC(=O)c2nc(S(C)(=O)=O)ncc2N(Cc2ccc(C(C)(C)C)cc2)Cc2ccco2)cc1C	-5%	·	·	·	·
CC1(C(=O)NS(=O)(=O)C2CC2)CCN(C(=O)c2c(F)cccc2F)C1 (centres undefined)	·	·	14%	·	·
Cc1ccc(-c2nnn(CC(=O)N(Cc3ccco3)C(C(=O)NC(C)(C)C)c3cccs3)n2)o1 (centres undefined)	18µM*	-9%	-7%	-11%	15µM*
Cc1ccc(S(=O)(=O)N2CCN(C(=S)NCc3ccc4c(c3)OCO4)CC2)cc1	-2%	?	-18%	·	1.9µM*
CCOCCCNC(=O)CN1C(=O)COc2ccc(S(=O)(=O)N3CCC(C)CC3)cc21	1%	58%	-3%	13%	15%
